SMILES strings stand for the structures. About 910 (0.41%) of roughly 220,000 compounds were called active.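 How the source made its calls: active means primary inhibition above the hit cutoff, then over 50% inhibition at one or more dose response concentrations (cut at about 23% in these data, passing the limit was not always enough); inconclusive means conflicting primary data, or primary hits not chosen for dose response; inactive means low primary inhibition, or under 50% at every dose.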 Only a selection was taken, and actives are over-represented in it overall. Results with a measured potency or affinity are listed apart.

The target of this experiment is Aminopeptidase N (Plasmodium falciparum (isolate 3D7)) (UniProt O96935). In words: P. falciparum M1AAP inhibitors, biochemical, fluorogenic H-Leu-NHMec substrate, 1536-well (AID 1445).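 Further: plate controls were DMSO full reaction for no effect and no enzyme background for full effect.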 Particulars: recombinant M1AAP, H-Leu-NHMec fluorogenic kinetic assay; at 30 µM, hits give high values unless noted.
Sequence of Aminopeptidase N (Plasmodium falciparum (isolate 3D7)) (O96935 whole entry, looked up): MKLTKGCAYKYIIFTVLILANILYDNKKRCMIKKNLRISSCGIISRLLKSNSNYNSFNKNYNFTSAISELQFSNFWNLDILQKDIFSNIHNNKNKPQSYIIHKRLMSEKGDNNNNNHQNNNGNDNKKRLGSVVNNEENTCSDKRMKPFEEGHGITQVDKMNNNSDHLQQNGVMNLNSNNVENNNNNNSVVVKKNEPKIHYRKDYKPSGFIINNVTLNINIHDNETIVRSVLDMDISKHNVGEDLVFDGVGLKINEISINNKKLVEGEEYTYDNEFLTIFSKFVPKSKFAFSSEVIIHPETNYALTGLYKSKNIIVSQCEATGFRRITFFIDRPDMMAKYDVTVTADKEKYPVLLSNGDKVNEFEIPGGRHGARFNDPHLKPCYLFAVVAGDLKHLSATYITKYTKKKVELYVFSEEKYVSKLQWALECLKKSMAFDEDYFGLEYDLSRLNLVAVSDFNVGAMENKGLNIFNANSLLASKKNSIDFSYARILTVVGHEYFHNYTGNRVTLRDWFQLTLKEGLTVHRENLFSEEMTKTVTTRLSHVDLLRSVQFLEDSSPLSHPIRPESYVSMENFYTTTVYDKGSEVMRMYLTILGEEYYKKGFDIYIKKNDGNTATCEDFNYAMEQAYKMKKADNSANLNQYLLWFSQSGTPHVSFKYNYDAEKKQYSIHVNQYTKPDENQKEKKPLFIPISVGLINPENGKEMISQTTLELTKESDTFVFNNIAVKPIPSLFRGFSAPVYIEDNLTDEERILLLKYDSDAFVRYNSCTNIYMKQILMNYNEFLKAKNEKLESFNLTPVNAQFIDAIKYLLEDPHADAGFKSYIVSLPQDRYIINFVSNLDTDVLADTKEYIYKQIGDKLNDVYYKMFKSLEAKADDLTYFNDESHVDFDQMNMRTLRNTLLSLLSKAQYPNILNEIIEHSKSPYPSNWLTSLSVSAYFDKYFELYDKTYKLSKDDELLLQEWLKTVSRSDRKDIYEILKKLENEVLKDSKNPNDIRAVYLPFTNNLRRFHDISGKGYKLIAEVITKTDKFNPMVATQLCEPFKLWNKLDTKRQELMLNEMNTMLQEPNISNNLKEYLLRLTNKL
One may read the inhibition as the relative decrease from the control value, in per cent. As to `COc1cc(/C=N/N=C2/NC(=O)C(CC(=O)O)S2)ccc1OCc1ccc(Cl)cc1` (centres undefined), the inhibition was 21.8% (inactive). As for `CC(C)C[C@H](NC(=O)c1nc[nH]c1C(=O)NC1CCN(C(=O)OC(C)(C)C)CC1)C(=O)OCc1ccccc1`, the figure is -9.66% (inactive); as for `CC1=NN(c2ccccc2)C(=O)C1C=Nc1ccc(N(C)C)cc1` (centres undefined), 12.8% (inactive); as for `CCOC(=O)c1[nH]cnc1C(=O)Nc1ccc(C)cc1`, 2.53% (inactive). For the molecule `CCOC(=O)C(=O)c1c(-c2ccc(C)cc2)nc2ccccn12`, the inhibition was 10.6% (inactive). Consider `CC(=O)Nc1ccccc1C(=O)C(=O)Nc1cccc(C(=O)NCc2ccc(C)cc2)c1`, for which the inhibition was 2.5% (inactive). Consider `COc1cccc(Cn2cnc3c(NS(=O)(=O)c4ccc(Cl)cc4)c(C)c(C)cc32)c1`, for which the inhibition was 7.11% (inactive). The result for `CCN(CC)S(=O)(=O)c1ccc2c(c1)nc(CCC(=O)OCC(=O)Nc1cc(Cl)cc(Cl)c1)n2C` reads 0.35% (inactive); that for `O=C(Nc1ccc2nc(-c3ccccn3)[nH]c2c1)C1CCCCC1`, -0.77% (inactive); that for `COC(=O)c1cc(=O)n(Cc2ccc3c(c2)OCO3)c(=Nc2ccc(F)cc2)s1`, 15.5% (inactive). The result for `CCN(CC)CCCNc1oc(-c2cccc(Cl)c2)nc1C#N` reads 12.2% (inactive). As for `CCOC(=O)CCCCC(=O)c1[nH]c(=O)[nH]c1CSc1nc(C)cc(=O)[nH]1`, the figure is 7.83% (inactive); as for `Cc1ccc(S(=O)(=O)N(C)C)cc1NC(=O)c1sccc1Cl`, 0.57% (inactive); as for `CC1CC(=O)Nc2ccccc2N1S(=O)(=O)c1ccc(Br)cc1` (centres undefined), -1.92% (inactive). For `Cc1ccc(-n2c(SCc3cn4ccsc4n3)nc3ccccc3c2=O)cc1`, the inhibition is 25.9% (active). On to `O=C(Cn1nc2ccccc2n1)N/N=C/c1cc([N+](=O)[O-])ccc1O`, for which the inhibition is 37.9% (inactive). As for `COc1cccc(C(=O)/C(C#N)=N/Nc2cccc(-c3ccnc(C)n3)c2)c1`, the figure is 8.84% (inactive). On to `CSc1ccccc1C(=O)C1CCCN(C(=O)c2ccc(N3CCOCC3)cc2)C1` (centres undefined), for which the inhibition is 0.54% (inactive). The result for `Cc1ccc(N/C=C2/Sc3ccccc3NC2=O)cc1` reads -2.38% (inactive); that for `CCC(CC)NC(=O)c1cccc(Br)c1`, 4.75% (inactive). For the molecule `C=CCNc1ncnc2c1ncn2C1OC(CO)C(O)C1O` (centres undefined), the inhibition is -2.12% (inactive). The result for `CS(=O)(=O)NCc1ccc(C(=O)O)cc1` reads 9.65% (inactive); that for `Cc1nc2ccc(Cl)cc2c(-c2ccccc2)c1CC(=O)O`, 14.4% (inactive). For `COC(=O)[C@@H]1CC[C@H](C)[C@@H](c2ccc(C)cc2)N1C(=O)c1ccc(/C=N/OC[C@@H](O)[C@H]2O[C@@H]3OC(C)(C)O[C@@H]3[C@H]2O)cc1`, the inhibition was 7.48% (inactive). For the molecule `COc1ccc(O)c(C(=O)c2cc(C#N)c(=O)n(-c3ccc(Cl)cc3)c2)c1`, the inhibition was 4.39% (inactive). The result for `Cn1c(SCC(=O)c2ccc(F)cc2)nnc1-c1cnccn1` reads -2.54% (inactive); that for `COC(=O)CSc1nnc(-c2ccc(NS(=O)(=O)c3ccccc3)cc2)o1`, 7.24% (inactive). The result for `O=C(NCc1cccs1)C1CCN(S(=O)(=O)N2CCCC2)CC1` reads 4.08% (inactive); that for `C/C=C/C(=O)N1CC2(CC(c3cccc(NC(=O)CC(c4ccccc4)c4ccccc4)c3)=NO2)C[C@H]1C(N)=O` (some centres undefined), 12.4% (inactive); that for `CCOc1cc(/C=C2\N=C(SCC)SC2=O)cc([N+](=O)[O-])c1OC(C)=O`, 60.6% (active).

Regarding `COCc1c(C(=O)OC)nnn1-c1ccccc1`, the inhibition was -5.18% (inactive). On to `COc1ccc(NC(=O)CSc2nnc(Cc3cccn3C)n2-c2ccc(F)cc2)cc1`, for which the inhibition is 23.8% (active). Regarding `Cc1nnc(SCC(=O)Nc2cccc(C(F)(F)F)c2)[nH]c1=O`, the inhibition is 3.06% (inactive). For the molecule `CCOC(=O)c1c(C)oc2ccc(NS(=O)(=O)c3cccs3)cc12`, the inhibition was 17.3% (inactive).

Turning to `O=C(Nc1cccc2oc(=O)ccc12)c1ccc([N+](=O)[O-])cc1[N+](=O)[O-]`, the inhibition was 8.2% (inactive). As to `Cc1ccc(C(NC(=O)N2CCN(C)CC2)C(Cl)Cl)cc1F` (centres undefined), the inhibition was 0.01% (inactive). The result for `COc1ccc(NC(=O)C23CC4CC(C2)CC(c2ccccc2)(C4)C3)c(OC)c1` reads -2.32% (inactive); that for `O=C(NC1CCCC1)C(c1ccccc1F)N(C(=O)c1ccco1)C1CCCC1` (centres undefined), 25% (active); that for `CC(=O)Nc1cccc(C(=O)Nc2ccccc2C(=O)O)c1`, -0.69% (inactive). In the case of `CCOC(=O)C1CCCN(CC(=O)c2c[nH]c3ccc(C)cc23)C1` (centres undefined), the inhibition is 5.27% (inactive). With `O=C(c1ccccc1)N1CCC(O)(c2ccc3c(c2)OCO3)CC1`, the inhibition is -2.13% (inactive).

For the molecule `COc1ccccc1N=Cc1nc(-c2ccccc2)oc1OC(C)=O`, the inhibition is 19.1% (inactive). `O=C(NCc1ccc2c(c1)OCO2)C1CC(=O)N(CCc2ccccc2)C1` (centres undefined): the inhibition is 0.19% (inactive). Regarding `COc1ccc(S(=O)(=O)N2CCC(C(=O)NCc3ccccn3)CC2)cc1OC`, the inhibition is 2.6% (inactive). The result for `COCCNC(=O)c1cc2oc3ccccc3c2n1C` reads 15% (inactive); that for `COc1cc(CCC(=O)OCC(=O)Nc2c(C)cccc2C(C)C)cc(OC)c1OC`, -0.28% (inactive); that for `O=C(Nc1ccc2oc(-c3ccccc3)nc2c1)c1ccccc1F`, 4.36% (inactive). On to `Cc1c(Cl)cccc1NC(=O)CCC(=O)N/N=C/c1ccc[nH]1`, for which the inhibition is 6.91% (inactive). Consider `O=C(Nc1cccs1)Nc1ccc(Br)cc1F`, for which the inhibition was 5.12% (inactive). The result for `Cc1csc(SCC(=O)NC2CCCCC2)n1` reads -5.21% (inactive); that for `Cn1c(SCC(=O)Nc2ccc3c(c2)oc2ccccc23)nnc1-c1ccccc1`, 25.6% (active). As for `CCOC(=O)CC1C(=O)NCCN1C(=O)c1cc2c(=O)n3cccc(C)c3nc2s1` (centres undefined), the figure is 11.1% (inactive); as for `O=C(Nc1ccc2c(c1)OCCO2)C1CCN(S(=O)(=O)c2ccc3c(c2)OCCO3)CC1`, 9.64% (inactive).

Regarding `O=C(N/N=C/c1cc(Cl)ccc1O)c1ccc(Br)cc1`, the inhibition was 22.2% (inactive). The result for `COC(=O)N/N=C(\C)c1ccc(-n2ccnc2)cc1` reads -0.5% (inactive); that for `COc1ccccc1NC(=O)C(C)NS(=O)(=O)c1ccc(Cl)cc1` (centres undefined), 0.77% (inactive). As for `O=C(Nc1cnc2sc3c(n2c1=O)CCCC3)c1ccc(F)cc1`, the inhibition is 23.9% (active). The result for `Cc1cccc(CSc2ncccc2C(=O)O)c1` reads 2.89% (inactive); that for `O=C(c1ccco1)n1nc(-c2cccnc2)nc1NCc1ccco1`, 16.8% (inactive). The result for `O=C(CSc1nnc(CCCN2C(=O)c3cccc4cccc(c34)C2=O)n1-c1ccccc1)NCCCO` reads 13.2% (inactive); that for `CC1=C(C#N)C(=O)NC(=O)/C1=C\c1ccc(-c2cc(C)c(C)cc2[N+](=O)[O-])o1`, 11.9% (inactive).

As for `CC(=O)Nc1cccc(/C(C)=N/NC(=O)c2cc(-c3ccncc3)nc3ccccc23)c1`, the inhibition was 10.5% (inactive). Consider `COC(=O)/C(=C\Nc1cccc(Cl)c1C)c1ncc(C(F)(F)F)cc1Cl`, for which the inhibition was -7.97% (inactive). Regarding `Cc1ccc(-c2nnc(SCC(=O)Nc3ccc4c(c3)oc3ccccc34)n2C)c(Cl)c1`, the inhibition was 3.17% (inactive).

On to `CCSc1ncc(Cl)c(C(=O)Nc2ccccc2)n1`, for which the inhibition was 2.17% (inactive). The result for `CC(/C=C1\SC(=S)N(NC(=O)c2ccncc2)C1=O)=C\c1ccccc1` reads 13.9% (inactive); that for `CCCn1cc(S(=O)(=O)CC(=O)N2CCc3ccccc32)c2ccccc21`, -2.1% (inactive). Turning to `Cc1ccc(NC(=O)c2cc([N+](=O)[O-])ccc2N2CCCC2)cc1`, the inhibition is 9.65% (inactive). As for `O=C1NCCCc2nonc21`, the figure is 0.35% (inactive); as for `COc1cc(/C=C2/NC(=O)N(Cc3ccccc3F)C2=O)cc(OC)c1O`, 11% (inactive); as for `CC1=Nn2c(nc(-c3ccccc3)c2-c2ccccc2)N(CC(N)=O)C(=O)C1`, -0.64% (inactive). As for `O=C(NC(=S)NC1C2CC3CC(C2)CC1C3)C12CC3CC(CC(C3)C1)C2` (centres undefined), the figure is 5.47% (inactive). For `NC(=O)CSc1nnc(-c2cccnc2)n1Cc1ccccc1`, the inhibition is -0.97% (inactive). For the molecule `C=CCN(C(=O)Cn1c(C(=O)OC)cc2oc(C)cc21)c1ccccc1`, the inhibition is 0.64% (inactive). Regarding `O=C1Nc2ccccc2S/C1=C/Nc1cccc(Cl)c1`, the inhibition is -0.46% (inactive). For `CCS(=O)(=O)N1CCCC(C(=O)NCc2ccc3c(c2)OCO3)C1` (centres undefined), the inhibition is 1.85% (inactive). Take `O=C(NCCc1ccccc1)C1CCCN(C(=O)NC2CCCCC2)C1` (centres undefined): the inhibition is 28.2% (active). The result for `Cc1cccc2cc(COC(=O)C(C)(C)C)c(=O)[nH]c12` reads 4.55% (inactive); that for `Nc1ncc(Br)cc1S(=O)(=O)NCCC(=O)Nc1cccc(Cl)c1`, 0.42% (inactive); that for `CN(C)c1nc(-c2ccc([N+](=O)[O-])cc2)cs1`, 4.18% (inactive). As for `O=C(Nc1ccc(F)cc1F)c1ccccc1-c1ccccc1`, the figure is -1.46% (inactive). The result for `Cc1ccc(C(=O)CC2(O)C(=O)Nc3ccccc32)s1` (centres undefined) reads -3.92% (inactive). As to `CN(CC(=O)Nc1ccccc1C(=O)N1CCCC1)S(=O)(=O)c1ccc(Br)cc1`, the inhibition is -0.21% (inactive).

In the case of `Cc1cc(NS(=O)(=O)c2ccc(NC(=O)C(C(C)C)N3C(=O)c4ccccc4C3=O)cc2)nc(C)n1` (centres undefined), the inhibition is 11.3% (inactive).

For `C=CCn1c(SCC(=O)NC23CC4CC(CC(C4)C2)C3)nc(O)cc1=O`, the inhibition is 24.7% (active). `CC(=O)Cc1nsc(NC(=O)c2ccco2)n1`: the inhibition was 0.74% (inactive).

As to `O=C(NC1CCCCC1)C(c1ccncc1)N(C(=O)Cn1nnc(-c2cccs2)n1)C1CCCC1` (centres undefined), the inhibition was 0.4% (inactive). Consider `O=C(c1ccc(-c2ccccc2)cc1)C1CCCN(C(=O)Cn2cncn2)C1` (centres undefined), for which the inhibition was 8.56% (inactive). The result for `CCOc1cc(/C=C(/C#N)c2ccc(F)cc2)ccc1OCc1ccc(C(=O)O)o1` reads 17.8% (inactive); that for `CCC(CC)C(=O)OCC(=O)Nc1ccc(S(=O)(=O)N2CCOCC2)cc1OC`, -0.13% (inactive). Turning to `CC(=O)N1N=C(c2ccc(C)cc2)CC1c1ccco1` (centres undefined), the inhibition was 6.1% (inactive). The result for `O=C(COC(=O)c1cc(NS(=O)(=O)c2cccs2)ccc1O)Nc1ccc(F)c(F)c1F` reads 6.76% (inactive). As for `Nc1nonc1C(=O)N/N=C/c1ccc(Br)o1`, the figure is 15.9% (inactive); as for `CCOc1ccc(S(=O)(=O)N2CCOCC2)cc1[N+](=O)[O-]`, 1.27% (inactive).
